Sampled rows, rich in hits. Any-hit rate of the full collection: about 1.4%.
CCT chaperon mod – modulators of cytosolic chaperonin (CCT/TRiC) activity. purified chaperonin ATPase assay, HTRF ADP detection, 30 min. AID 651819. 360,000 tested, 0.3% active. activity change, % (no concentration beside the values), hits read low; in the data active = activity change below about -30%
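TRiC (40 or 20 nM final, by batch activity) in 30 mM Tris pH 7.4, 100 mM KCl, 5 mM MgCl2, 1 mM DTT was treated with compound at 76 uM single dose, then 10 uM ATP, 30 min at 37 °C. ADP was read by HTRF Transcreener.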
Rango complex inh – prevents formation of the Rango-importin beta complex. Rango CFP/YFP FRET sensor + importin beta, 45 min. Potency, µM (titrated, usually from 92.2 µM). 340,000 tested, 0.031% active; also: nearly all actives have a fitted effect of over 15% in size
Target sequence (Q14974 whole entry, looked up): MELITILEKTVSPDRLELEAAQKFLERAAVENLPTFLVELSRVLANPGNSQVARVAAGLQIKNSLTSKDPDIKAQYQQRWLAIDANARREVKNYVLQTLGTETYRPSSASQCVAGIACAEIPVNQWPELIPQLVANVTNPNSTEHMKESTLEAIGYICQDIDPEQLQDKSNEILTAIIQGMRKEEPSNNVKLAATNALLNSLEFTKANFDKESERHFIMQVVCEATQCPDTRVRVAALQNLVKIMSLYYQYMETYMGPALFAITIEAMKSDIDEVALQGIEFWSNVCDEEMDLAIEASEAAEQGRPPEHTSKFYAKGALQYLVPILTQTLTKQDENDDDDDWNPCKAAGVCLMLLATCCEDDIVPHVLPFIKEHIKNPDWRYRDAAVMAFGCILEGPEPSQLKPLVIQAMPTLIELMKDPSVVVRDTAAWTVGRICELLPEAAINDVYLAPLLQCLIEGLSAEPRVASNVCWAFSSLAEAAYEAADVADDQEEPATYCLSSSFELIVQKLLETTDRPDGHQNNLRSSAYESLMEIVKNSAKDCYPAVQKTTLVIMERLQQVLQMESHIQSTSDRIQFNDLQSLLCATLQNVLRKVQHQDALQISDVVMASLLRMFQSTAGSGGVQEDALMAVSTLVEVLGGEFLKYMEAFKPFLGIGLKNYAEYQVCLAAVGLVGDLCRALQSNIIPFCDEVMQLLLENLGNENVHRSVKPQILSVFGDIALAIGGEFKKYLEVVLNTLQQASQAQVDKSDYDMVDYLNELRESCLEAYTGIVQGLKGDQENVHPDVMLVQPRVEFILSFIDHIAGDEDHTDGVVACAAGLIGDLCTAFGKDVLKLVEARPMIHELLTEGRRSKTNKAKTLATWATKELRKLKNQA
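Inhibition scored from the CFP 486 nm/YFP 530 nm FRET ratio 45 min after adding 0.125 microM importin beta to 50 nM Rango biosensor preincubated 5 min with compound (room temperature, PBS with DTT, Tween-20, BSA). No-importin wells as positive control.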
MmCpn inh – blocks the Methanococcus maripaludis chaperonin Mm-Cpn | purified Mm-Cpn ATPase, ADP Transcreener TR-FRET | 330,000 tested, 0.031% active | Potency, µM (highest dose often 76.9 µM), usual class: inhibitors; active = well fitted inhibition curve with a large enough effect; inconclusive = small, poorly fitted or top-dose-only effect; also: nearly all actives have a fitted effect of over 80% in size
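ATP (10 uM final) was added to archaeal chaperonin (25 nM final) after 10 min exposure to test compound at 37°C; after 30 min further incubation, ADP was detected by competitive TR-FRET.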
Rango release inh – prevents RanGTP from dissociating the Rango-importin beta complex; O95149+P62826; Biochemical FRET Rango-importin beta, RanGTP-induced dissociation; Potency, µM (titrated, usually from 46.1 µM); 340,000 tested, 0.071% active; AID 540253; also: nearly all actives have a fitted effect of over 45% in size
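Compounds sat 5 min at room temperature with 0.1 uM Rango biosensor plus 0.25 uM importin beta, then FRET pre-read. RanGTP-RCC1 (0.6 uM Ran, 2mM GTP, 0.2 uM RCC1) added for 45 min, and the CFP/YFP post-read measured blocked complex dissociation.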
KCNH2 3.1 inh – blocks the human KCNH2 3.1 channel isoform; 340,000 tested, 0.95% active; U2OS KCNH2 3.1, thallium flux FluxOr; stronger effect = lower value; activity change, % (tested at about 1.8 µM);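 active = maximum activity change below -70%; inconclusive = maximum activity change from -70% to -50%; inactive = maximum activity change above -50%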;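 also: thallium influx rate constant from kinetic fluorescence after stimulation buffer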
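Measured as rate of thallium-driven FluxOr signal in transduced U2OS cells carrying the 3.1 channel, read kinetically for 2 min upon stimulation; values are rate constants scaled to DMSO control wells.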
hERG WT inh – inhibitors of human wildtype KCNH2 potassium channel | Q12809 | U2OS, BacMam KCNH2, thallium flux FluxOr; stronger effect = lower value | activity change, % at 1.84 µM | 340,000 tested, 0.37% active | AID 720551;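 active = maximum activity change below -70%; inconclusive = maximum activity change between -70% and -50%; inactive = maximum activity change above -50%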
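U2OS cells transduced with wild-type KCNH2 virus are loaded with FluxOr dye for 45 min, and thallium flux is measured in kinetic reads before and after stimulation buffer. Rate constants are normalized to DMSO controls.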
Large screens that a line does not name were inactive. Unless noted, calls follow the shape of the full dose curve.

O=C(CCCN1CCC(NC(=O)c2ccccc2)CC1)c1ccc(Cl)cc1	KCNH2 3.1 inh -106
OC(COc1ccc2ccccc2c1)CN1CCN(c2ccc(F)cc2)CC1 (centres undefined)	KCNH2 3.1 inh -74
Cc1ccnc(NC(=O)Cc2ccc([N+](=O)[O-])cc2)c1	none
CN(Cc1cccs1)C(=O)COc1cccc(-n2cnnn2)c1	hERG WT inh -78
C[C@@H](CN1CCC(Cc2ccccc2)CC1)[C@@H](O)c1ccc(O)cc1	KCNH2 3.1 inh -217
CCCOCCOC(=O)C1=C(C)NC(=O)NC1c1cc(Cl)c(O)c(OC)c1 (centres undefined)	KCNH2 3.1 inh -72
Cc1nn(C)c(Cl)c1CN1CCCC(CO)(Cc2ccccc2)C1 (centres undefined)	KCNH2 3.1 inh -85
N#CCC(=O)Nc1ccc(C(=O)OCC(=O)c2ccc3c(c2)OCO3)cc1	MmCpn inh 45µM
CCOC(=O)N1CCC(N2CCCC(C(=O)c3cccc(OC(C)C)c3)C2)CC1 (centres undefined)	KCNH2 3.1 inh -80
N#CCC(=O)Nc1ccc(C(=O)OCC(=O)c2ccc3c(c2)OCCO3)cc1	MmCpn inh inconclusive
CCN(C(=O)COC(=O)c1ccc(C=O)cc1)c1c(N)n(Cc2ccccc2)c(=O)[nH]c1=O	none
CCN1CCN(C(=O)/C(=C/c2cccs2)NC(=O)c2ccc(C)c(C)c2)CC1	hERG WT inh -100
CSc1nc(-c2cccs2)c(C#N)c(=O)[nH]1	hERG WT inh -133
O=C(CN1CCN(S(=O)(=O)c2ccc(Br)s2)CC1)N1CCCCC1	hERG WT inh -227
CC(=O)c1cccc(OCC(O)CNCCc2ccc(Cl)cc2)c1 (centres undefined)	none
O=[N+]([O-])c1ccc(S(=O)(=O)N(CC(O)CN2CCCCC2)c2ccccc2)cc1 (centres undefined)	none
Cc1c(O)ccc(C(=O)CN2CCN(Cc3ccccc3)CC2)c1O	CCT chaperon mod -56
COC(=O)CSc1nnc(Cc2ccccc2)n1-c1ccc(C)cc1	KCNH2 3.1 inh -98
CCN1C(=O)/C(=C\c2cn(CCC#N)nc2-c2ccc(F)cc2)SC1=S	none
CCN(CC(=O)NCc1cccs1)C(=O)c1ccc(S(=O)(=O)Nc2cccc(C)c2C)cc1	none
CCOC(=O)N1CCN(C(=S)NC(=O)C2CCCC2)CC1	CCT chaperon mod -71
Cc1oc(-c2cc(F)ccc2F)nc1CN1CCCN(C(=O)c2ccco2)CC1	none
Cc1ccc(S(=O)(=O)Nc2cccc(C(=O)NCC(c3ccco3)N3CCCC3)c2)cc1F (centres undefined)	none
Cc1ccc(N(CC(O)Cn2c3ccccc3c3ccccc32)S(C)(=O)=O)cc1 (centres undefined)	none
Fc1ccc(-c2ccc3c(c2)C2CC3CCN2Cc2ccc3c(c2)OCO3)cc1 (centres undefined)	none (no result: MmCpn inh, KCNH2 3.1 inh)
OC(COc1ccc(Cl)cc1)CN1C2=NCCCN2c2ccccc21 (centres undefined)	Rango complex inh inconclusive, KCNH2 3.1 inh -97, hERG WT inh -146
O=C(NCc1ccc(F)cc1)c1cc(C2CCCN(C(=O)c3ccc4c(c3)CCO4)C2)on1 (centres undefined)	none (no result: Rango complex inh, MmCpn inh, Rango release inh, KCNH2 3.1 inh, hERG WT inh)
COc1ccc(N2CC(O)(c3ccc(F)cc3)[N+]3=C2CCCC3)cc1 (centres undefined)	none
Cc1cc(C)c(NC(=O)CN(C)C(=O)CCC(=O)c2ccc(C)s2)c(C)c1	none
O=C(Cc1ccc(Cl)cc1)Nc1ccc(CN2CCCCC2)cc1	KCNH2 3.1 inh -70
CCOc1cc2[nH]c(=S)n(Cc3ccc(C(=O)O)cc3)c(=O)c2cc1OCC	none
CC/C=C/C(=O)N1CC2(CC(c3cccc(NC(=O)COc4ccc(Cl)cc4)c3)=NO2)C[C@H]1C(N)=O (some centres undefined)	Rango release inh inconclusive, KCNH2 3.1 inh -71
COC(=O)C1CC2=C(CCCC2=O)N(Cc2ccccc2)C1=O (centres undefined)	none (no result: MmCpn inh)
Cc1c(C(=O)N2CCN(CCc3ccccc3)CC2)oc2ccccc12	none
COc1ccc(OC)c(CN2CCC(CO)(CCOc3ccccc3)CC2)c1	KCNH2 3.1 inh -75
COCCNc1nc(NCc2ccc(C(C)C)cc2)c2sccc2n1	none (no result: Rango complex inh, MmCpn inh, Rango release inh, KCNH2 3.1 inh, hERG WT inh)
OC(CN1CCC(Cc2ccccc2)CC1)C(F)(F)F (centres undefined)	none
COc1ccc(-c2noc(CCC(=O)N3CCN(c4ccccc4OC)CC3)n2)cc1	CCT chaperon mod -39
COc1ccc(N2CC(O)(c3ccc(OC(F)F)cc3)[N+]3=C2CCCC3)cc1 (centres undefined)	KCNH2 3.1 inh -73, hERG WT inh -86
Cc1cccc(C)c1NC(=O)C[N+](C)(C)CC(O)COc1cccc2ccccc12 (centres undefined)	none
CCCc1cc(=O)n2[nH]c(C)c(-c3ccccc3)c2n1	CCT chaperon mod -57
OC(CN1CCCCCC1)CN(c1ccccc1)c1ccccc1 (centres undefined)	KCNH2 3.1 inh inconclusive
Cc1ccc(C(=O)COC(=O)CNC(=O)CNC(=O)c2ccc(C)cc2)cc1	KCNH2 3.1 inh -85
O=C(NC1CCN(Cc2ccc3ccccc3c2)CC1)c1ccccc1	KCNH2 3.1 inh -79
Cc1cc(C)n2ncc(C(=O)NCc3ccccc3)c2n1	KCNH2 3.1 inh -87
Oc1ccc(COC2CCN(Cc3ccccc3)C2)c2cccnc12 (centres undefined)	none (no result: CCT chaperon mod, Rango complex inh, Rango release inh, KCNH2 3.1 inh, hERG WT inh)
Cc1c(C(=O)N2CCN(CCc3ccccn3)CC2)oc2ccc(Cl)cc12	KCNH2 3.1 inh -103
CCOc1ccc(/C=N/n2c(C3CCCCC3)n[nH]c2=S)cc1	none
CC1(C)CC2CC(C)(CN2C(=O)COC(=O)c2ccc(Cl)c(N)c2)C1 (centres undefined)	none
CCC(CC)COC(=O)C1=C(C)NC(=O)NC1c1ccc2c(c1)OCO2 (centres undefined)	none
Cc1ccc(OCCCc2c(C)n[nH]c2C)cc1	CCT chaperon mod -60, Rango complex inh inconclusive
Nc1nnc(SC2CC(=O)N(c3ccccc3)C2=O)s1 (centres undefined)	CCT chaperon mod -97
CCOc1ccccc1CN1CCN(Cc2[nH]c3ccccc3c2C)CC1CCO (centres undefined)	KCNH2 3.1 inh -74
O=C1OCC/C1=C\NCCCCCCCCN/C=C1\CCOC1=O	none (no result: Rango complex inh, MmCpn inh, Rango release inh)
C=C1CCN([C@@H](CC(C)C)C(=O)NCc2ccc(Cl)cc2)S(=O)(=O)c2ccccc21	none (no result: MmCpn inh)
O=C(Cn1ccc2ccccc2c1=O)NCCC(=O)NC1CCN(Cc2ccccc2)CC1	CCT chaperon mod -31

Screens as filed in PubChem.
